High-throughput results: PubChem, several laboratories
Compounds with a hit are over-represented: about 28% of the library has one in this group of screens.
hDAT+cocaine: modulates human dopamine transporter uptake under cocaine; LLC-PK1 hDAT cells, [14C]-dopamine uptake with cocaine IC80; actives deviate in either direction; Q01959; actives 1.3% (n = 110,000); B-score at 10 µM;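 active = Z score or B-score, a plate-position-corrected score, falls beyond the plate's 99.7% confidence bounds, in either direction; inactive = both scores lie inside the 99.7% bounds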;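 note: scored against the spread of the other compound wells on the same plate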
Target sequence (Q01959 whole entry, looked up): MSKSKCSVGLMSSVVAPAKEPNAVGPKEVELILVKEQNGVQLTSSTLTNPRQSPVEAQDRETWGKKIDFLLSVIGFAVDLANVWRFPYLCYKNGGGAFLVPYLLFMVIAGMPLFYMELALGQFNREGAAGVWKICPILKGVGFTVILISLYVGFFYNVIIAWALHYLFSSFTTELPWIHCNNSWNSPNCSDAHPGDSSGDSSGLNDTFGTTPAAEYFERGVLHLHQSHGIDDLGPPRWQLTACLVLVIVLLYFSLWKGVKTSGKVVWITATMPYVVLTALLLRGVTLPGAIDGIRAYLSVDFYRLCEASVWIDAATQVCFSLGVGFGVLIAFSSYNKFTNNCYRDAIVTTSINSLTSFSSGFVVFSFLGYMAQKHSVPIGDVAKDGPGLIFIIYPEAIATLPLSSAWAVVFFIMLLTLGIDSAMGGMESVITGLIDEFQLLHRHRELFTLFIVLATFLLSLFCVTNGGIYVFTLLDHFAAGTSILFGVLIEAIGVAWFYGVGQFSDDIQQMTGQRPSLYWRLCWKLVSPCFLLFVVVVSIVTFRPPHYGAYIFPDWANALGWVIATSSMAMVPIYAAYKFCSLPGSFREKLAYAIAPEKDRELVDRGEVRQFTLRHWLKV
CYP2C9 activ: activators of human CYP2C9. AID 1024. recombinant CYP2C9, luciferin-H conversion, luminescence; hits give high values; factor 1 = untreated enzyme, 0 = blocked. activation factor at 5 µM. actives 1.4% (n = 96,000);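 active = activation factor of 2 or more for CYP2C9 at a 5 µM dose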;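 note: 0 = sulfaphenazole-blocked wells and 1 = vehicle-only wells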
CYP2C19 act: increases human CYP2C19 enzyme activity; activation factor at 5 µM; P33261; 96,000 tested, under 10 active; recombinant CYP2C19, luciferin-H EGE luminescence; hits give high values; 0 = fully inhibited enzyme, 1 = untreated enzyme;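 active = activation factor of at least 2 at 5 µM in the primary screen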;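 note: 0 = wells with 2.5 mM tranylcypromine and 1 = vehicle-only wells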
CYP2C9 inh: blocks human cytochrome P450 2C9; AID 777; inhibition, % at 5 µM; CYP2C9 Supersomes, luciferin-H conversion, luminescence; actives 20% (n = 96,000); P11712;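 active = blocking of liver enzyme CYP2C9 beyond about 50% at 5 µM, limit read from the data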
D1 mod: D1 dopamine receptor (human) allosteric modulation; P21728; HEK293 D1, CRE-luciferase, dopamine EC30 potentiation; actives deviate in either direction; B-score at 10 µM; actives 5.9% (n = 58,000); AID 641;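 active = luminescence count or its row- and column-corrected plate score outside the 99.7% band of the plate's sample wells, on either side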
CYP2C19 inhib: inhibitors of human CYP2C19; AID 778; inhibition, % at 5 µM; P33261; CYP2C19 Supersomes, luciferin-H EGE luminescence, 30 min; actives 21% (n = 96,000);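 active = CYP2C19 inhibition above a set limit at 5 µM in the primary screen, cut at about 50% in these data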;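 note: plate controls were negative control wells for no effect and 2.5 mM tranylcypromine positive control for full effect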
* = called active by the depositor; . = not tested or not shown.

SMILES	hDAT+cocaine	CYP2C9 activ	CYP2C19 act	CYP2C9 inh	D1 mod	CYP2C19 inhib
CCN(CC)S(=O)(=O)c1ccc2c(c1)nc(SCc1nc3ccsc3c(=O)[nH]1)n2CC	0.63	0.3	0.8	69*	1.8	22
COc1ccc(CN2C(=O)c3cccnc3C2O)cc1 (stereo not drawn)	-1.7	1	0.7	-2	.	30
CCOc1ccc2nc(NCCNC(=O)CC)c(C#N)cc2c1	2.3	1.2	1	-15	0.69	4
CC(Nc1ccc(Br)cc1)C(=O)N/N=C/c1ccccc1OCc1ccccc1 (stereo not drawn)	-0.0025	0	0.1	95*	.	89*
O=C(NCc1ccco1)c1cnc2ccccn2c1=O	0.48	0.4	1	55*	0.24	2
COc1ccc(/C(O)=C2\C(=O)C(=O)N(CCCN(C)C)C2c2ccccc2F)cc1Cl (stereo not drawn)	.	0.7	0.9	26	-0.012	8
CCOC(=O)CSC(C)C(=O)Nc1nnc(C(C)C)s1 (stereo not drawn)	0.95	.	.	.	-0.017	.
CN(c1cccc(NC(=O)COc2ccccc2)c1)S(C)(=O)=O	-0.033	1	0.8	5	0.2	19
COc1cccc(C(=O)NC2=NCCS2)c1	-0.19	.	.	.	-0.54	.
COc1ccccc1OCc1nnc(SCC(=O)c2cc(Cl)ccc2OC)o1	1.7e-05	2.6*	0.9	-156	0.25	8
O=C(COC(=O)c1cccs1)c1ccccc1	-1.1	0.2	0.1	78*	-1.2	89*
CCOc1[nH]n(-c2ccccc2)c(=O)c1C=Nc1ccc(Cl)cc1	1.3	1	1.2	1	.	-22
CCCCn1c(=O)[nH]c2ccccc21	-0.11	1	0.7	1	-0.47	29
CC(C(=O)N1c2ccc(F)cc2CCC1C)N1C(=O)c2ccccc2C1=O (stereo not drawn)	1.7	0.5	0.3	45	1.5	69*
CC1CCCCC1NC(=O)c1ccc(S(=O)(=O)NCc2ccco2)cc1 (stereo not drawn)	0.028	.	.	.	-0.98	.
Cc1ccoc1C(=O)Nc1ccc(CC(=O)O)cc1	0.31	1.1	0.8	-7	.	15
COc1ccc(CC(C)N2CCN(c3cccc(C(F)(F)F)c3)CC2)cc1OC (stereo not drawn)	-0.99	0.8	0.8	24	.	23
CCN(c1ccc(NC(=O)CN2C(=O)NC3(CCOc4ccccc43)C2=O)cc1)C(C)C (stereo not drawn)	1.6	0.4	0.7	59*	.	27
CC(OC(=O)c1nn(C)c(=O)c2ccccc12)C(=O)NCc1ccc2c(c1)OCO2 (stereo not drawn)	-0.15	0.2	0.6	78*	0.36	38
Cc1ccc(C(=O)N2CCC3(CC2)Oc2ccc(F)cc2C(=O)C32CC(c3cccnc3)=NO2)s1 (stereo not drawn)	1.4	.	.	.	.	.
COc1cccc(C2CC(c3ccc(C)cc3)n3nc(N)nc3N2)c1 (stereo not drawn)	1	1	0.8	-1	0.77	16
CCOC(=O)c1nnn(-c2nonc2N)c1CS(=O)(=O)c1ccccc1	-1.5	0.6	0.4	37	.	63*
CCOC(=O)Cc1csc(NC(=O)c2cnc3scc(C)n3c2=O)n1	0.27	.	.	.	-0.17	.
O=c1[nH]c(CN(CCO)CCO)nc2c1C1(CCCCC1)Cc1ccccc1-2	-0.18	0.9	1	14	.	4
c1ccc(-c2nnc(CN3CCN(C(c4ccccc4)c4ccccc4)CC3)o2)cc1	0.13	.	.	.	.	.
SMILES	hDAT+cocaine	CYP2C9 activ	CYP2C19 act	CYP2C9 inh	D1 mod	CYP2C19 inhib
CCCCS(=O)(=O)c1sc2nc(C)cc(C)c2c1N	0.0092	2.7*	0.1	-165	1.1	89*
COCC(C)n1c(SCC(=O)N2CCCCC2)nc2ccccc2c1=O (stereo not drawn)	2.5	0.5	0.5	54*	0.76	46
O=S(=O)(Nc1ccncc1)c1ccccc1	-0.89	0.9	1	7	-0.83	0
C#Cc1ccc([C@@H]2C=C(C(=O)OCC=C)O[C@H](OCCCCO)C2)cc1	-0.13	.	.	.	.	.
Cc1nn(S(=O)(=O)c2ccc([N+](=O)[O-])cc2)c(C)c1Sc1ccccc1	0.097	.	.	.	.	.
CCC(=O)N[C@@H]1CC(C(C)(C)NC(=O)CC)CC=C1C (stereo partly drawn)	-9.9*	0.9	1	8	0.4	2
O=C(c1ccc2c(c1)OCO2)N1CCN(c2ccc(Cl)cc2)CC1	1.9	0.1	0	89*	-0.69	97*
CN(C)c1ccc(NC(=O)Cn2cc3c(n2)CCCC3)cc1	-0.32	1.1	0.1	-11	-0.76	92*
O=C(CSc1ncn[nH]1)Nc1nc(-c2ccccc2)ns1	0.02	0.2	0.2	79*	0.014	78*
C/C=C/C=C\C(=O)Nc1cccc(C2=NOC3(C2)C[C@@H](C(N)=O)N(C(=O)c2cc([N+](=O)[O-])cc([N+](=O)[O-])c2)C3)c1 (stereo partly drawn)	-0.84	.	.	.	.	.
CC(C)N(Cc1nc(-c2ccc(Cl)cc2)no1)C(=O)C(c1ccccc1)c1ccccc1	0.41	0.5	0.6	54*	.	38
O=C(Nc1ccc2ccccc2c1)N1CCN(c2ncccc2C(F)(F)F)CC1	0.49	1.6	0.3	-65	-0.23	70*
CCc1ccc(-c2nc(-c3ccncc3)no2)cc1	0.048	0.2	0	84*	-4.1	99*
CC12CC3(C)CC(C)(C1)CC(C(=O)Nc1nn[nH]n1)(C2)C3	-0.93	0.9	0.5	15	.	54*
Cc1cc(NC(=O)CN2CCN(c3ccccc3O)CC2)no1	0.88	0.6	0.7	44	.	27
CC1(c2nnc(Cc3ccccc3)o2)CC(c2c(Cl)cccc2Cl)=NO1 (stereo not drawn)	2.2	.	.	.	.	.
CCCCCC(=O)N1CC2(CC(c3cccc(NC(=O)CC)c3)=NO2)C[C@H]1C(N)=O (stereo partly drawn)	-0.14	.	.	.	.	.
CCC(Sc1nc(=O)cc(N)n1CCc1ccccc1)C(=O)Nc1cc(C)on1 (stereo not drawn)	-0.72	0.7	0.6	27	-5.1*	39
C=CCNC(=O)c1onc(CSc2cccc(C)c2)c1C(=O)O	-1.4	0.3	0.9	65*	.	12
O=C1NC(c2ccccc2)=C(c2ccc3ccccc3n2)C(c2ccncc2)N1 (stereo not drawn)	0.7	0.1	0.2	89*	.	83*
O=C(CSc1nnc2ccccn12)c1ccc(OC(F)F)cc1OC(F)F	-0.023	0.7	0.2	27	0.38	76*
O=C1CSC(c2cccs2)N1c1ccccc1 (stereo not drawn)	-1.1	0.8	0.5	21	0.94	55*
